Hit rate of the full screen: of about 310,000 compounds, about 14,000 (4.5%) showed an effect of 50% or more. Effects have a minus sign here. This is one part of a sample in which strong results are shown more often than they occur.
These compounds were tested against human ether-à-go-go-related gene (hERG) potassium channel (human, UniProt Q12809) (assay: primary screen, population patch clamp on CHO cells stably expressing hERG; higher = less effect of the substance).
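Further: peak tail current of the secondary pulse compared with the same well before compound.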

human ether-à-go-go-related gene (hERG) potassium channel, sequence (Q12809 whole entry, looked up): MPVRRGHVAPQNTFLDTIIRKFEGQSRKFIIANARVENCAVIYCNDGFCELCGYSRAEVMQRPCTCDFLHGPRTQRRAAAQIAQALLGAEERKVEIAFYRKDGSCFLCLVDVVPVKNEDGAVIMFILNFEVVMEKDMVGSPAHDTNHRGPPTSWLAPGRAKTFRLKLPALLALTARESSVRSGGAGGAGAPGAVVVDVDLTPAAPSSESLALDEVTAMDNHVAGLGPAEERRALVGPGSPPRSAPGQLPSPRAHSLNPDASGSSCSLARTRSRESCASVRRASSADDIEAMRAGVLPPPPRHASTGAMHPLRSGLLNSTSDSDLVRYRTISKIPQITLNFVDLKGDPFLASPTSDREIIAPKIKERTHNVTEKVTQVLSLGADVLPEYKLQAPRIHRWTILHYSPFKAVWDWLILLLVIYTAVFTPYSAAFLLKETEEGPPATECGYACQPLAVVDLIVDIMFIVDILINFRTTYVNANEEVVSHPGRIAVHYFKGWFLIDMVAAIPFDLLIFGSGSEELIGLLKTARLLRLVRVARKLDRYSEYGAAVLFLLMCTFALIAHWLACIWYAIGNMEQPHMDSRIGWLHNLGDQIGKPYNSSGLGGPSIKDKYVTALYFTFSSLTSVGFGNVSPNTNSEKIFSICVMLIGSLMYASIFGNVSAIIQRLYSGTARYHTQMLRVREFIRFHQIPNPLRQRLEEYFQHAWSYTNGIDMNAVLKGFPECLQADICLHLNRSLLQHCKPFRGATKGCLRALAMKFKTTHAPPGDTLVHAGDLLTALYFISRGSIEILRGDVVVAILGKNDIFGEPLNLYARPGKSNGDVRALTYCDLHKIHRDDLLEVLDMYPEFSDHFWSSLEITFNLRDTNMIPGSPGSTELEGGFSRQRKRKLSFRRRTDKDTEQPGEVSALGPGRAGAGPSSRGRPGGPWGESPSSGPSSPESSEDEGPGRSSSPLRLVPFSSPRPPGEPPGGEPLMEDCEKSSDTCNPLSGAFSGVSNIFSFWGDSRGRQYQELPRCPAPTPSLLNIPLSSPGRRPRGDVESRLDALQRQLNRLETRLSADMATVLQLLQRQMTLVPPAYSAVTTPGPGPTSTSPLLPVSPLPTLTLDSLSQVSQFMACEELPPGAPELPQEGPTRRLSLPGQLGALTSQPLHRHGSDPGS

| Compound | hERG current change (%, negative = inhibition) at 10uM [%] |
| --- | --- |
| C=CCn1c(SCC(=O)NC2CC2)nc2sc(CC)cc2c1=O | -54.6 |
| Cc1cccc(OCC(O)CN2CCNCC2)c1.Cl (stereo not drawn) | 26.5 |
| CCn1c(SCc2ccc(C(=O)Nc3cc(C)cc(C)c3)cc2)nnc1-c1ccncc1 | -59.2 |
| O=C(NCCCN1CCN(c2cccc(Cl)c2)CC1)C1(S(=O)(=O)c2ccc(Cl)cc2)CC1 | -71 |
| CCN(CC)CCn1c2c(c(SCC(=O)NCc3ccccc3)nc1=O)CCC2 | -38.7 |
| Cc1nccn1CC(O)COc1ccccc1 (stereo not drawn) | -0.412 |
| COc1ccccc1NC1=NC(C)(C)N=C(N)N1 | 23.2 |
| CC(Cc1ccccc1Sc1ccccc1O)N(C)C.Cl (stereo not drawn) | -18.9 |
| COc1cc(C(=O)OCC(=O)c2c[nH]c3ccccc23)ccc1OCC(=O)N1CCOCC1 | 5.92 |
| O=C(C[n+]1ccccc1)N1CCCc2ccccc21.[Cl-] | 18.3 |
| CCCOP(=O)(c1ccc(N(C)C)cc1)C(O)c1cc(OC)ccc1OC (stereo not drawn) | 0.331 |
| Cc1ccc(C(=O)NCCNc2ccc(Cl)cc2[N+](=O)[O-])o1 | -60 |
| O=C(CNC(=O)c1ccc(Cl)cc1)c1ccccc1 | -9.6 |
| Cc1cc(Cl)ccc1NC(=S)N(CCCN1CCOCC1)Cc1cccs1 | -32.2 |
| CC(C)c1ccc(/C=C2\SC(N3CCCC3)=NC2=O)cc1 | -37.1 |
| COc1cccc(C(=O)NC2CCN(CC(=O)NCc3ccccc3OC)CC2)c1 | -10.7 |
| Br.C=CCn1c(=N)n(CC(=O)c2ccc(Cl)cc2)c2ccccc21 | -36.1 |
| CC(C)(C)c1csc(NC(=O)c2ccncc2)n1 | -33.7 |
| CC(C)(C)NCc1cc(Br)ccc1OC1CCCC1.Cl | -53.8 |
| CC(C)(C)OC(=O)N[C@@H](Cc1c[nH]c2ccccc12)c1nnc(SCC(N)=O)o1 | -3.96 |
| Cc1cc(C)nc(/N=C(\N)N(Cc2ccccc2)Cc2ccccc2)n1 | -70.6 |

| Compound | hERG current change (%, negative = inhibition) at 10uM [%] |
| --- | --- |
| COc1ccc(-c2cc(=O)[nH]c(=O)[nH]2)cc1 | -3.74 |
| Cc1cccc(-c2noc(CNC(=O)COc3ccccc3C)n2)c1 | -1.88 |
| CC12CCC(=O)N1C(C(=O)Nc1ccc(SC(F)F)cc1)CS2 (stereo not drawn) | -57.6 |
| O=C1C(NS(=O)(=O)c2ccc(Br)cc2)=C(N2CCCCC2)C(=O)c2ccccc21 | -33.1 |
| COc1ccc(C(=O)N2CCN(c3cccc(Cl)c3)CC2)cc1 | -36 |
| O=C(Nc1cccc(S(=O)(=O)N2CCOCC2)c1)c1ccc2c(=O)n3c(nc2c1)CCCCC3 | -73.3 |
| O=C(Nc1cccc(O)c1)c1cc(-c2ccc3c(c2)OCO3)on1 | 11.3 |
| Cc1cc(C)n2nc(SCc3nnc(SCc4ccccc4C)s3)nc2n1 | -64.9 |
| CC(=O)c1ccc(S(=O)(=O)N2CCC(Oc3ccc(-n4cnnn4)cc3)CC2)cc1 | 21.9 |
| c1ccc2c(c1)CCCN2Cc1nnnn1C1CCCC1 | -3.84 |
| O=C(NCc1ccco1)c1cc(-c2cccnc2)nc2ccc(Cl)cc12 | -36.3 |
| O=C(NC1CCCCC1)c1ccc2c(=O)n(CC3CCCO3)c(=O)[nH]c2c1 (stereo not drawn) | 5.86 |
| CCn1c(SCC(=O)NNC(=O)c2ccccc2)nnc1-c1ccncc1 | -5.25 |
| CCc1ccc(NS(=O)(=O)c2ccc3oc(=O)ccc3c2)cc1 | -1.91 |
| Cc1ccccc1C(OCCN(C)C)C1CCCCC1.O=C(O)C(=O)O (stereo not drawn) | -16.3 |
| CC(=O)c1c(C)[nH]c(C(=O)OCc2cc(=O)n3cc(Br)ccc3n2)c1C | -3.69 |
| COc1ccc(S(=O)(=O)Nc2ccccc2C)cc1 | 0.614 |
| COCc1c(C(=O)Nc2nc(C)cs2)oc2ccccc12 | -2.57 |
| CN(c1ccccc1)S(=O)(=O)c1cccc(NC(=O)CSc2nnc(C3CC3)n2C)c1 | -30.9 |
| CCCNCc1cc(OCC)c(OCC(=O)Nc2ccccc2)cc1Br | -24.7 |
| O=[N+]([O-])c1cc(-c2nc3nc4ccccc4nc3n2CCc2ccccc2)cc([N+](=O)[O-])c1 | 3.97 |
